Among the data in PubChem BioAssay (NCI) are growth inhibition values, retold here.

The panel holds about 79,000 compounds, 15% with a hit somewhere; the sample as a whole holds those more often. Unmarked numbers belong to inactive results. Rule as the data show it: active = growth inhibition above about 70%; inactive = the rest.

This experiment is described as follows: NCI Yeast Anticancer Drug Screen. Data for the bub3 strain (AID 167). The conditions noted are these: S. cerevisiae bub3 mutant strain, at 50.0 µM, hits give high values. How it is done: Growth inhibition of yeast strains with defined genetic alterations is measured as a screen for potential anti-cancer activity. Selected strains with alterations in DNA damage repair or cell cycle control were exposed to compounds and growth inhibition was measured relative to vehicle treated controls. The strain used in this assay is bub3
`Cc1cc(=O)n(-c2ccc(F)cc2)[nH]1`: the growth inhibition was 50.6%.
As to `Cc1ccc(C(O)C2CC2)cc1` (stereo not given), the growth inhibition was -21.6%.
For `OCC1OC(OC2C(O)C(CO)OC2(CO)OC2OC(CO)C(O)C(O)C2O)C(O)C(O)C1O` (stereo not given), the growth inhibition was -14.2%.
As for `CCCCC1C(=O)N(c2ccccc2)N(c2ccccc2)C1=O`, the figure is -4.2%.
On to `COc1cc(C(=O)NC(=S)Nc2ccc3ccccc3c2)cc(OC)c1OC`, for which the growth inhibition was -3.4%.
Turning to `COC(=O)c1cccc(Br)c1`, the growth inhibition is 0.15%.
`CC(C)CCOC(=O)c1ccccc1`: the growth inhibition is -29.1%.
As for `NC(C(=O)O)C(O)c1ccco1` (stereo not given), the growth inhibition was 3.75%.
`COC(=O)c1ccccc1N(C)C`: the growth inhibition is 2.65%.
As for `COc1cc(C2NC(=O)C(C#N)=C(Nc3cccc(C)c3)S2)ccc1O` (stereo not given), the growth inhibition was -6.15%.
Consider `Cc1nc2ccccc2c2nnc(SCC(=O)N(Cc3ccccc3)c3ccccc3)n12`, for which the growth inhibition is -3.9%.
`O=C(Nc1ccccc1C(=O)NCC1CC1)c1cccs1`: the growth inhibition is 5.9%.
Turning to `CC(C)C(C#N)(C(C)C)C(C)C`, the growth inhibition was -1.95%.
In the case of `O=C1C=CC(=O)N1c1ccc(I)cc1Cl`, the growth inhibition was 32.3%.
Consider `O=[N+]([O-])c1ccc(N=Nc2ccccc2)cc1`, for which the growth inhibition is -5.2%.
Take `Cc1cc(C)cc(NCCC#N)c1`: the growth inhibition is 11.8%.
With `CC1C(=O)c2ccccc2CC1C(=O)O` (stereo not given), the growth inhibition was -5.1%.
On to `O=C(c1ccccc1)C1CCC1`, for which the growth inhibition was 7.95%.
Regarding `C[N+](C)(C)C(=O)c1ccccc1`, the growth inhibition was -1.15%.
For `COC(=O)c1ccccc1Br`, the growth inhibition is -3.75%.
As to `Cc1cc(OCCO)cc(C)c1Cl`, the growth inhibition is -10.5%.
On to `Oc1ccc(O)cc1`, for which the growth inhibition is -0.85%.
Regarding `CCOC(=O)c1ccc(Nc2sc(C(=O)c3cccc([N+](=O)[O-])c3)c(N)c2C#N)cc1`, the growth inhibition was 2.8%.
As to `C=CCOC(=O)C(=O)OCC=C`, the growth inhibition is 5.35%.
The value for `CC1(C)OC(=O)C(c2ccsc2)C(=O)O1` was -7.05%; that for `CC(=O)CC(=O)N(C)C` was -2.5%; that for `CNc1nc(NC)c2cn[nH]c2n1` was -3.9%.
As for `COc1cc(CN)ccc1O`, the figure is 11.8%; as for `CN(C)c1ccc(S(=O)(=O)O)cc1`, 2.55%.
With `COc1ccc(/C=C/c2cccc[n+]2C)cc1`, the growth inhibition was -9.9%.
The value for `CCCCOC(OCCCC)c1ccccc1` was -1.8%; that for `O=[N+]([O-])c1cccc(C(F)(F)F)c1` was 34.3%.
In the case of `O=C1N(C[P+](c2ccccc2)(c2ccccc2)c2ccccc2)CCCN1C[P+](c1ccccc1)(c1ccccc1)c1ccccc1`, the growth inhibition was 15.1%.
As for `O=c1cc(-c2ccccc2)nc2cc(-c3ccco3)[nH]n12`, the growth inhibition is -2.6%.
The value for `CC(=O)Cc1cc(-c2cc(CC(C)=O)[nH]n2)n[nH]1` was -5.45%.
Regarding `COc1ccc(C(C)C=O)cc1` (stereo not given), the growth inhibition is -27.9%.
For the compound `CC1(C)S(=O)(=O)OCCOS1(=O)=O`, the growth inhibition is 7.35%.
Regarding `CC1=CC(=O)c2ccccc2C1=O`, the growth inhibition is 25.6%.
In the case of `CCCCC(O)c1ccccc1` (stereo not given), the growth inhibition is -12.9%.
As to `O=C1NC(=O)C2C(=O)NC(=O)C1C21CCc2ccccc21` (stereo not given), the growth inhibition is -41.9%.
